Measurements: PubChem BioAssay (NCI)
Compounds without any hit were thinned out: in the full panel of roughly 79,000, 15% have a hit. Activity calls are given as the source filed them. Rule as the data show it: active = growth inhibition above about 70%; inactive = the rest.

Tests used:
[1] = NCI Yeast Anticancer Drug Screen. Data for the rad52 strain (AID 147);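 also: 0% = growth of vehicle-treated control cultures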; conditions: S. cerevisiae rad52 mutant growth inhibition, hits give high values
Summary of the method: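 Read-out: growth inhibition versus vehicle-treated controls. Cells were a DNA repair-deficient yeast strain treated with compounds.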

[2] = NCI Yeast Anticancer Drug Screen. Data for the wt1 strain (AID 149);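 also: 0% = growth of vehicle-treated wt1 cultures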; conditions: S. cerevisiae wt1 strain (SPY 50644) growth inhibition, hits give high values
Summary of the method: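 The wt1 strain was treated with compounds, and growth was compared with vehicle-treated cultures to give inhibition.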

[3] = NCI Yeast Anticancer Drug Screen. Data for the rad50EPP+ strain (AID 151);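 also: 0% = growth of vehicle-treated control cultures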; conditions: S. cerevisiae rad50 mutant strain, hits give high values
Summary of the method: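 Growth inhibition read against vehicle controls in rad50EPP+ yeast, a strain altered in DNA damage repair, after compound exposure.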

[4] = NCI Yeast Anticancer Drug Screen. Data for the mgt1 strain (AID 153); conditions: S. cerevisiae mgt1 mutant growth inhibition, hits give high values
Summary of the method: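 mgt1 yeast grown with test compound; read-out is growth inhibition versus vehicle-treated cultures.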

[5] = NCI Yeast Anticancer Drug Screen. Data for the rad50 strain (AID 155);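 also: 0% = growth of vehicle-only cultures of the same strain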; conditions: S. cerevisiae rad50 strain growth inhibition, hits give high values
Summary of the method: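 Cells are treated with compound, grown, and their growth is then scored against vehicle-only cultures of the same repair-deficient yeast strain.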

[6] = NCI Yeast Anticancer Drug Screen. Data for the mec2-1 strain (AID 157); conditions: S. cerevisiae mec2-1 strain, hits give high values
Summary of the method: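 Yeast mec2-1 mutant treated with compound. Readout: growth inhibition vs vehicle controls.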

[7] = NCI Yeast Anticancer Drug Screen. Data for the rad14 strain (AID 159);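 also: 0% = growth of vehicle-treated control cultures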; conditions: S. cerevisiae rad14 strain growth inhibition, hits give high values
Summary of the method: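 Readout: yeast growth inhibition, referenced to vehicle-only cultures. Strain bears a defined alteration in DNA damage repair.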

[8] = NCI Yeast Anticancer Drug Screen. Data for the sgs1 mgt1 strain (AID 161);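 also: 0% = growth of cultures given vehicle only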; conditions: S. cerevisiae sgs1 mgt1 strain, hits give high values
Summary of the method: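 Read-out: growth inhibition vs vehicle controls. Cells: mutant yeast strain deficient in DNA damage repair.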

[9] = NCI Yeast Anticancer Drug Screen. Data for the cln2 rad14 strain (AID 165);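 also: 0% = growth equal to vehicle treated cultures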; conditions: S. cerevisiae cln2 rad14 strain, hits give high values
Summary of the method: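 cln2 rad14 yeast strain; compound exposure; growth inhibition read vs vehicle controls.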

[10] = NCI Yeast Anticancer Drug Screen. Data for the bub3 strain (AID 167); conditions: S. cerevisiae bub3 mutant strain, hits give high values
Summary of the method: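 Part of a panel of yeast mutants defective in DNA damage repair or cell cycle regulation. Each strain is grown with compound, and inhibition is calculated relative to solvent-treated cultures.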

[11] = NCI Yeast Anticancer Drug Screen. Data for the wt2 strain (AID 169);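 also: 0% = growth of vehicle-treated yeast cultures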; conditions: S. cerevisiae wt2 strain growth inhibition, hits give high values
Summary of the method: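 Read-out: growth inhibition versus vehicle-treated control cultures after compound exposure of the yeast strain.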

[12] = NCI Yeast Anticancer Drug Screen. Data for the sgs1 strain (AID 173);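 also: 0% = growth of vehicle-only control cultures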; conditions: S. cerevisiae sgs1 mutant, hits give high values
Summary of the method: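 Read-out: yeast growth inhibition relative to vehicle controls, following compound exposure of a strain with a defined DNA repair/cell cycle alteration.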

[13] = NCI Yeast Anticancer Drug Screen. Data for the mlh1 rad18 strain (AID 175); conditions: S. cerevisiae mlh1 rad18 strain growth inhibition, hits give high values
Summary of the method: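 Yeast w/ defined DNA-repair lesions; compound exposure; growth vs vehicle controls → % inhibition.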

[14] = NCI Yeast Anticancer Drug Screen. Data for the rad18 strain (AID 177); conditions: S. cerevisiae rad18 mutant growth inhibition, hits give high values
Summary of the method: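 Readout: growth inhibition vs vehicle controls. Cells: genetically altered yeast strain, DNA repair defect.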

[15] = at 5.0 µM (retest, dose inferred, filed as 0.5)
[16] = at 50.0 µM (retest, dose inferred, filed as 5.0)

Measured: growth inhibition

O=C1CSc2cc([N+](=O)[O-])ccc2N1
active: [10]; at 33.0 µM 74% | [10]; [16] 79% | [10]; at 50.0 µM 70.2% | [10]; at 100.0 µM 91%
inactive: [1]; at 1.2 µM 10% | [1]; at 3.7 µM 6% | [1]; at 11.0 µM 9% | [1]; at 33.0 µM 16% | [1]; at 100.0 µM 15% | [2]; at 1.2 µM 4% | [2]; at 3.7 µM 12% | [2]; at 11.0 µM 5% | [2]; at 33.0 µM 18% | [2]; at 100.0 µM -20% | [3]; at 1.2 µM -9% | [3]; at 3.7 µM 3% | [3]; at 11.0 µM -4% | [3]; at 33.0 µM 3% | [3]; at 100.0 µM -6% | [4]; at 1.2 µM 0% | [4]; at 3.7 µM 3% | [4]; at 11.0 µM -3% | [4]; at 33.0 µM -8% | [4]; at 100.0 µM 3% | [5]; at 1.2 µM -20% | [5]; at 3.7 µM -6% | [5]; [15] -1% | [5]; at 11.0 µM -22% | [5]; at 33.0 µM -18% | [5]; [16] -14% | [5]; at 50.0 µM 21.1% | [5]; at 100.0 µM -17% | [6]; at 1.2 µM -4% | [6]; at 3.7 µM -5% | [6]; [15] -31% | [6]; at 11.0 µM -10% | [6]; at 33.0 µM -21% | [6]; [16] -12% | [6]; at 50.0 µM -18.1% | [6]; at 100.0 µM -22% | [7]; at 1.2 µM -16% | [7]; at 3.7 µM -7% | [7]; at 11.0 µM -6% | [7]; at 33.0 µM -10% | [7]; at 100.0 µM -11% | [8]; [15] -14% | [8]; [16] -14% | [8]; at 50.0 µM -11% | [9]; [15] 23% | [9]; [16] 27% | [9]; at 50.0 µM 22.4% | [10]; at 1.2 µM 8% | [10]; at 3.7 µM 9% | [10]; [15] 0% | [10]; at 11.0 µM 23% | [11]; at 1.2 µM 19% | [11]; at 3.7 µM 23% | [11]; at 11.0 µM 14% | [11]; at 33.0 µM 21% | [11]; at 100.0 µM 4% | [12]; at 1.2 µM 19% | [12]; at 3.7 µM 19% | [12]; at 11.0 µM 17% | [12]; at 33.0 µM 36% | [12]; at 100.0 µM 11% | [13]; [15] -15% | [13]; [16] -2% | [13]; at 50.0 µM -5.25% | [14]; at 1.2 µM 0% | [14]; at 3.7 µM -18% | [14]; at 11.0 µM -3% | [14]; at 33.0 µM -2% | [14]; at 100.0 µM -13%
